# According to PubChem BioAssay (EPA / NIEHS):
# Activity calls are given as the source filed them. How the source made its calls: active means hit-call score of the fitted dose curve at least 0.9, where 1 is the maximum; inactive means score below 0.9.
# Read-out: ABC Transporter (ABCB1), ABCB1 (gene 5243)
# Test: LTEA_HepaRG_ABCB1: Life Technologies and Expression Analysis (LTEA) Assay for ABC Transporter (ABCB1) using HepaRG (AID 2283460)
# Details: mRNA level, 48 h; actives raise or lower the signal
# Method: LTEA_HepaRG is a cell based, multiplexed-readout assay that uses HepaRG, a human liver cell line, with measurements taken at 48 hours after chemical dosing on a 96-well plate.LTEA_HepaRG_ABCB1 is one of 102 assay component(s) measured in the LTEA HepaRG cell culture assay. It is a marker of Steatosis/NR mediated transport.Data from the assay component LTEA_HepaRG_ABCB1 was analyzed into 1 endpoint. This assay endpoint, LTEA_HepaRG_ABCB1, was analyzed with bidirectional fitting relative to DMSO as the negative control and baseline of activity. Using a type of inducible reporter, measures of mRNA induction for gain or loss-of-signal activity can be used to understand regulation of transcription factor activity. To generalize the intended target to other relatable targets, this assay endpoint is annotated to the transporter intended target family, where the subfamily is ABC transporter.
# A total of 1060 chemcials from the ToxCast library were tested in eight-point concentration-response experiments. Cell culture and cytotoxicity assays were conducted at Thermo Fisher Scientific's Custom Services facility (Madison, WI). A single lot of human HepaRG cells (Thermo Fisher Scientific, Frederick, MD) was used for the cell culture experiments. 96-well format collagen type I coated plates of human HepaRG cells were prepared using established methods. Briefly, cryopreserved HepaRG cells were thawed, plated at a density of approximately 100,000 cells/well in HepaRG Thaw, Plate, and General Purpose media (HPRG770, Thermo Fisher Scientific), and incubated for 48 hours. 0.5% DMSO was selected as vehicle control to balance the requisite need of DMSO in HepaRG cultures to maintain differentiation (for example, baseline metabolism, proportions of hepatocytes vs. cholangiocytes), while enabling further hepatic receptor pathway activation (for example, PXR and CAR) in response to chemical exposure. 48 hours after plating, the culture medium was replaced with HepaRG Serum-Free Incudtion Media. Cells were exposed to each test chemical in duplicate and maintained in CO2 incubators for another 48 hours. Chemical plates were thawed to room temperature and 200x concentrations of treatment groups were prepared. 8-point conentration-reponse curves were made with the highest exposure at 100 uM, followed by half-log dilutions, all in 0.5% DMSO. Each test plate contained variouse controls, induction positive controls (1mM phenobarbital), cytotoxicity positive controls ([…] aflatoxin B1), vehicle controls (0.5% DMSO), and total lysis controls (0.5% DMSO). Cell morphology images were taken using an Essen IncuCyte FLR automated microscope, with six 96-well plates imaged in about 24 minutes. Images were captured and exported and JPEG files. Spent culture media was transfered to black-well plates for the LDH assay, and remaining media was sorted at -80 C for later use. Cells were treated with RLT buffer and frozen until shipped for gene expression analysis. Total RNA was isolated from the cell suspension in 75 uL of Buffer RLT (Qiagen, Germantown, MD 20874) by Quintiles/Expression Analysis (Durham, NC) using a custom isolation procedure. Total RNA from each plate well was transferred to a preamplification plate. Fluidigm's 96.96 Dynamic ArrayTM (Fluidigm, Amsterdam, the Netherlands) technology was used for gene expression analyses by quantitative reverse transcription polymerase chain reaction (qRT-PCR, performed by Quintiles/Expression Analysis, Durham, NC)89. Standard TaqManTM Assays (Applied Biosystems/ThermoFisher Scientific, Foster City, CA) were used to assess the expression of 93 genes selected based on their selectivity and sensitivity to important hepatic receptors known to be modulated by environmental chemicals; importance in human hepatocyte functionality; and hepatotoxicity. […]
row,Compound,outcome
1,COc1ccccc1N,inactive
2,Clc1cccc(Cl)c1,inactive
3,Cc1cc(C)cc(C)c1,inactive
4,N#Cc1cccnc1,inactive
5,Clc1cccc(Cl)c1Cl,inactive
6,O=C(N[C@H]1CN2CCC1CC2)c1ccc2c(c1)OCCO2,inactive
7,OCCN(CCO)CCO,inactive
8,CCCCCCCCCCCCc1cccc(S(=O)(=O)O)c1,inactive
9,CC(C)O.CC(C)O.OCCN(CCO)CCO.OCCN(CCO)CCO.[Ti],inactive
10,O=C(O)C1(c2ccc3c(c2)OC[C@H](Cc2ccc(-c4ccccc4)cc2)[C@H]3O)CCCC1,inactive
11,CN(C)C(=S)S,inactive
12,Oc1cc(Cl)c(Cl)cc1Cl,inactive
13,CC(C)(C)c1ccccc1O,inactive
